Here are results for 15 sequences from the OligoGym collection.
Further: reference of the scale not given here.

For one test, the target named is MTG1. The test can be described thus: pooled miR-30 sensor sort-seq; sequence = guide strand. Particulars: shRNA.
On to TATAGCTTTAACTCCTTCTGAG, for which the sensor-assay potency score (higher = more potent) is -0.0288.
ATTTTGGACATCACAGCTCTGG came in with a sensor-assay potency score (higher = more potent) of -0.514.
Same read-out and setting: the result for ATCAGTTCAGTGACCATCGGGA reads -0.492.

For the next test, the target named is MTMR14. The description is as above. The settings on record: shRNA.
TTGAACAGGATTACTGGGCAGA came in with a sensor-assay potency score (higher = more potent) of -0.111.
On the same count and under the same terms, with TTGTCCACCTTCTCAGAGGAGG the figure was -1.29.
The same measure, in the same setting: with TTTGTGATCTGTGTCAAACTGC the figure was 0.417; with TTCGTGTTTGGAATCACGCTGA, 0.52.
Same read-out and setting: with TTTGGAATCACGCTGAAACAGT the figure was -0.856; with TTATTTTGTGATCTGTGTCAAA, -0.837; with TGACAGGTATCGAAGCAGCTTG, -1.11.
In the case of TGAAACAGTAGTCTCGGCCAAA, the sensor-assay potency score (higher = more potent) was -1.3.
The same measure, in the same setting: with TCGAAGAGCACAGTCCTCCTCC the figure was -0.118; with TTTGCTGAGCCGATCTACCAAC, -1.14; with TGAGATACAGTGTACCAGCAGC, -0.892.
On the same count and under the same terms, the result for TATTTGACTGACAGGTATCGAA reads -0.898.
